An excerpt weighted towards active compounds, which were near 3.5% of everything screened.
TEAD-YAP block: TEAD-YAP interaction inhibition; HEK-TIYL cells, TEAD-Gal4/YAP UAS-luciferase luminescence; inhibition, % at 9.12 µM; 640,000 compounds, 1.4% hits; AID 1259422; in the data active = inhibition above about 32%
FBW7 act: activators of human E3 ligase FBW7 | Q969H0 | AlphaScreen FBW7–phospho-cyclin E peptide binding, activator screen | normalized activity (activation), % at 26.1 µM | 650,000 compounds, 0.13% hits; in the data active = normalized activity above about 1.9%;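 note: purified mutant Fbw7 with reduced substrate affinity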
Target sequence (Q969H0 whole entry, looked up): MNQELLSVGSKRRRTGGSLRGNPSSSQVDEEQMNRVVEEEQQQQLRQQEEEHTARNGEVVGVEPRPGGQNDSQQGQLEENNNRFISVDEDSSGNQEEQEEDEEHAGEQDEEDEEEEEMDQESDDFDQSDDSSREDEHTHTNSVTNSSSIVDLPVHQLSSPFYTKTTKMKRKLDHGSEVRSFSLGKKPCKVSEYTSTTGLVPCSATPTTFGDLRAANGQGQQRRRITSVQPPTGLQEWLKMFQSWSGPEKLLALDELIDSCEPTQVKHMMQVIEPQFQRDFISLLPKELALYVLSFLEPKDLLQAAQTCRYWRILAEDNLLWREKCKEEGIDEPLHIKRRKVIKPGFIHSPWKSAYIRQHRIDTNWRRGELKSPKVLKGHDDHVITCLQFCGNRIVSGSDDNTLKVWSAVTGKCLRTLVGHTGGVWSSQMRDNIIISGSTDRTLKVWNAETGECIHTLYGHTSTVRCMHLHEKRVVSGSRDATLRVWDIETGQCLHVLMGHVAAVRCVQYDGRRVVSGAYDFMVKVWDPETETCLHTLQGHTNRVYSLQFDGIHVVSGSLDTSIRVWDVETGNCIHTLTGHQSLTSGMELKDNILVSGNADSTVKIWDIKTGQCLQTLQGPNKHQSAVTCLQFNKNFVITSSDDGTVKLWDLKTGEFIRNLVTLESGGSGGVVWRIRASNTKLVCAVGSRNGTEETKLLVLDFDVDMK
GPR151 ag: activators of human GPR151 | 650,000 compounds, 1% hits | PathHunter beta-arrestin GPR151 cells, luminescence | AID 1508602 | activation, % at 11.2 µM | Q8TDV0; in the data active = activation above about 4.9%
MITF primary: human MITF inhibition, primary screen; O75030; AlphaScreen MITF homodimerization, bead proximity signal; inhibition, % at 2.6 µM; 650,000 compounds, 0.91% hits; in the data active = inhibition above about 50%
MITF inh conf: human MITF inhibition, confirmation. 4,700 compounds, 16% hits. shares compounds with MITF primary. AlphaScreen MITF homodimerization, biotin/His-MITF beads. AID 1259372. inhibition, % at 2.6 µM;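 active = inhibition above a cutoff derived from the DMSO control wells, cut at about 28% in these data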;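 note: inhibitors lower the bead chemiluminescence by keeping MITF from dimerizing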
AlphaScreen intf2: optically interferes with AlphaScreen signal; 4,700 compounds, 7.6% hits; AID 1259376; inhibition, % at 2.6 µM; shares compounds with MITF primary; LysRS AlphaScreen counterscreen, signal interference, triplicate;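 active = inhibition above a cutoff derived from the DMSO control wells, cut at about 30% in these data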
A number is an active result; . = inactive; / = no result shown.

SMILES	TEAD-YAP block	FBW7 act	GPR151 ag	MITF primary	MITF inh conf	AlphaScreen intf2
Cc1ccc(SCCCC(=O)Nc2nc(-c3ccccn3)cs2)cc1	.	.	.	.	/	/
O=C(CNC1CCCCC1)Nc1ccccc1N1CCCCC1	.	.	.	54	.	.
O=C(CN1CCCCC1)NC(c1ccccc1)c1ccccc1	.	.	.	53	.	.
CSc1ccc(CN2CCN(C(=O)C(c3ccccc3)c3ccccc3)CC2)cc1	.	.	.	53.1	.	.
Fc1ccc(CN2CCN(CC3CC=CCC3)CC2)cc1 (stereo not given)	.	.	.	65	.	.
CCCNC(=O)c1cnc(Nc2cnccn2)s1	.	.	.	55	.	.
Cc1cc(Br)cc(Cl)c1OCCCNCCN(C)C	.	.	.	.	/	/
CCOc1ccccc1CN1CCN(S(=O)(=O)c2ccc(Cl)cc2)CC1	.	.	.	61	.	.
CCN1C(=O)/C(=C/c2cc(OC)c(OC)cc2OC)N(C)C1=S	.	.	.	.	/	/
COc1ccc(-c2cc3ccccc3n2CC(O)CNCc2ccco2)cc1 (stereo not given)	.	.	.	71	.	.
N#Cc1cccc(S(=O)(=O)Nc2ccccc2F)c1	.	.	.	.	/	/
CC(C)NC(=O)C(=O)N/N=C/c1ccc(OCc2ccccc2Cl)cc1	.	.	.	55	.	.
COc1ccc(/C=C2\SC(=N)N(C)C2=O)cc1OC	.	.	.	.	/	/
CC1CCN(C(CNCC(O)COc2ccccc2)c2cccs2)CC1 (stereo not given)	.	.	.	70	.	.
Cc1cc(NC(=O)CNCC2CCCO2)no1 (stereo not given)	.	.	.	54	.	.
O=C(COC(=O)C(CCCCN1C(=O)C2C3CCC(C3)C2C1=O)N1C(=O)C2C3CCC(C3)C2C1=O)c1ccc(Br)cc1 (stereo not given)	.	.	.	.	/	/
O=C(Cc1cccs1)N1CCC(Cn2cnc3ccccc32)CC1	.	.	.	65.1	.	.
COc1ccc(OC)c(CN2CCN(Cc3cc(OC)c(OC)cc3[N+](=O)[O-])CC2)c1	.	.	.	72	.	.
CN(C)CC(C)(C)CNC(=O)C1CCN(Cc2cccc(Br)c2)CC1	.	.	.	57.5	.	.
CCOC(=O)C1=C(c2ccccc2)N=c2s/c(=C\c3ccco3)c(=O)n2C1c1cccs1 (stereo not given)	.	.	.	.	/	/
CC(=O)Nc1sc2c(c1C(N)=O)CCN(C(C)=O)C2	.	.	.	.	/	/
Cc1noc(C)c1COC(=O)c1ccccc1I	.	.	.	.	/	/
CC(=O)CC1OC(=O)C(Br)=C1NCc1ccccc1 (stereo not given)	.	.	.	.	/	/
CC(=O)C1=C(O)C(=O)N(CCN2CCNCC2)C1c1ccc(F)cc1 (stereo not given)	.	.	.	101	.	.
CCN1CCN(CCCCOc2ccc(C)cc2I)CC1	.	.	.	53	.	.
SMILES	TEAD-YAP block	FBW7 act	GPR151 ag	MITF primary	MITF inh conf	AlphaScreen intf2
CC(C)n1cnc2c(NCCCN3CCCC3=O)nc(-c3ccc(N4CCN(C)CC4)cc3)nc21	.	.	.	.	/	/
CCc1ccc(CN2CCN(Cc3ccc(OC)cc3OC)CC2)cc1	.	.	.	65.8	.	.
CC(NC(=O)CNCc1ccccn1)c1ccccc1 (stereo not given)	.	.	.	74	.	100
O=C(CSc1ccc(-c2ccccn2)nn1)N1CCN(c2ccccc2)CC1	.	.	.	.	/	/
Cc1oc(-c2cccs2)nc1CSCC(=O)N1CCCC1	.	.	.	.	/	/
Oc1ccc(CNc2ccccc2)c2cccnc12	.	.	.	73	44	80
COc1ccc(OCC(O)CN2CCN(CCc3ccccn3)CC2)c(C(C)(C)C)c1 (stereo not given)	.	.	.	81	.	.
COc1ccc(C2=N/C(=C/c3ccccc3Cl)C(=O)O2)cc1OC	.	.	.	.	/	/
CCCC(CCC)c1nc2ccncc2[nH]1	.	.	.	52	.	.
CCn1c(SCC(=O)Nc2ccc(NC(=O)C(C)(C)C)cc2)nnc1-c1ccncc1	.	.	.	.	/	/
Cc1nc(N2CCCCC2)c2ccsc2n1	.	.	.	92	.	.
O=C(C1CCCN(Cc2cccc([N+](=O)[O-])c2)C1)N1CCc2ccccc2C1 (stereo not given)	.	.	.	51	.	.
COC(=O)C(C)Sc1nnc(CSc2ncccn2)n1-c1ccccc1 (stereo not given)	.	.	.	.	/	/
CCN1CCN(CC(=O)Nc2ccc(N3CCCCC3)cc2)CC1	.	.	.	81	.	.
COc1cccc2c(S(=O)(=O)N3CCc4ccccc4C3C(=O)O)ccnc12 (stereo not given)	.	.	.	.	/	/
CC(C)(Oc1ccc(Cl)cc1)C(=O)N1CCN(c2ncccn2)CC1	.	.	.	.	/	/
COc1ccc(OC)c(CN(CCCN(C)C)CCCN(C)C)c1	.	.	.	59.5	.	.
Clc1cc2c(c3ncccc13)OCN(CC1CCCO1)C2 (stereo not given)	.	.	.	88	100	101
